Records with an inconclusive call do not appear. Activity calls are given as the source filed them. Unless noted, the rule behind the calls is not given here. Where a SMILES comes first, the peptide text is derived from it. [ ]: non-standard residue; d: D form. The star is where a group is joined. Sta = CC(C)C[C@H](N)[C@@H](O)CC(=O)O; Isovaleryl = CC(C)CC(=O)*
What was measured:
[1] = JHH-DIPG-1 glioma cell viability, MIPE5.0 library, CellTiter-Glo luminescence, qHTS (AID 1347067; cut-off not given, nearly all actives have AC50 up to about 26 µM;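 note: cells exposed to compound for 48 hours before readout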); conditions: JHH-DIPG-1 glioma viability, CellTiter-Glo ATP luminescence
[2] = compounds altering viability of human ES cells (AID 493140); conditions: human embryonic stem cell survival screen; stronger effect = higher value;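 note: cells exposed to compounds for four days before counting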
[3] = compounds altering circadian rhythm period length – cell-based, LOPAC library, luminescence reporter (AID 2774); conditions: circadian reporter cells, at 7 µM, actives lie on both sides;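 note: values are relative to mean of DMSO wells on each plate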
[4] = test system: Hepatitis C virus NS3 helicase; experiment: blockers of NS3h binding to ssDNA – biochemical, fluorescence polarization, LOPAC1280 library, primary screen (AID 687035; in the data active = inhibition above about 37%); conditions: Purified HCV NS3 helicase, Cy5-dT15 ssDNA binding fluorescence polarization; stronger effect = higher value; concentration not given here
[5] = compounds altering Cy5-DNA-NS3h complex signal – biochemical, LOPAC1280, artefact control for HCV NS3 helicase inhibitor project (AID 687037); conditions: Cy5-DNA-NS3h complex fluorescence interference counterscreen
[6] = blockers of cellular phospholipid synthesis – cell-based, LOPAC library, screen 4, primary screen (AID 1347384); conditions: animal cells, phospholipid biosynthesis inhibition screen; at 10 µM
[7] = molecular target: Mitogen-activated protein kinase 7 (Homo sapiens) (UniProt Q13164); experiment: Gal4-ERK5 driven luciferase induction – cell-based, HTS, primary screen (AID 1508626;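 active = luciferase signal above three times the same-plate solvent-only control wells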;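 note: luciferase driven by Gal4-ERK5 fusion binding five Gal4 sites before minimal TATA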); conditions: HeLa Gal4-ERK5 transactivation, 18 h, at 5 µM, stronger effect = higher value
Sequence of Mitogen-activated protein kinase 7 (Homo sapiens) (Q13164 whole entry, looked up, the tested form may be a part): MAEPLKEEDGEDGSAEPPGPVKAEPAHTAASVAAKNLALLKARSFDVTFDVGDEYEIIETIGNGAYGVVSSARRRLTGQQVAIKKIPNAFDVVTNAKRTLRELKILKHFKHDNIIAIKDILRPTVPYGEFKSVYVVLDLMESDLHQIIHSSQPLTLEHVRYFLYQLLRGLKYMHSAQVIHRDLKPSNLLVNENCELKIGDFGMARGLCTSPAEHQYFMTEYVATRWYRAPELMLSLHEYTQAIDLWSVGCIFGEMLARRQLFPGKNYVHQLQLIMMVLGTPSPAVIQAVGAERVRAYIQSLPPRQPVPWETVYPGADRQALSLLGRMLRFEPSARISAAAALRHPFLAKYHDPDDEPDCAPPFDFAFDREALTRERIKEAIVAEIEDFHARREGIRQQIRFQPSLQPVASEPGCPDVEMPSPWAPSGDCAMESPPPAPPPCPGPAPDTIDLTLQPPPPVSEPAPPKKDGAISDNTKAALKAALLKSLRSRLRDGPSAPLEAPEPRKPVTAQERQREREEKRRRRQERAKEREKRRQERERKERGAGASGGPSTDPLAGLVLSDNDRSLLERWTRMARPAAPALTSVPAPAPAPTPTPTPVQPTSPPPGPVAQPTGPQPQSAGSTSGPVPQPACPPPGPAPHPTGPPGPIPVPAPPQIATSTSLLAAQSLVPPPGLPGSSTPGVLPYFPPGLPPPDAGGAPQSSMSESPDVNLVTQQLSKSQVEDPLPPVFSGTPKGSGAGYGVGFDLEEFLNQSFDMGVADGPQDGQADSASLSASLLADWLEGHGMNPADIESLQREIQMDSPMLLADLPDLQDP

[8] = viability loss in pontine glioma line – cell-based, SU-DIPG-IV, MIPE4.0, CellTiter-Glo, qHTS, dose response (AID 1347063; cut-off not given, nearly all actives have AC50 up to about 30 µM;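 note: compound exposure lasted 48 hours before the viability readout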); conditions: CellTiter-Glo ATP luminescence
[9] = viability loss in pontine glioma line – cell-based, SU-DIPG-XXV, MIPE5.0, CellTiter-Glo, qHTS, dose response (AID 1347065; cut-off not given, nearly all actives have AC50 up to about 26 µM;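 note: cells exposed to compound for 48 hours before ATP readout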); conditions: CellTiter-Glo ATP luminescence
[10] = growth inhibition of DIPG cells – cell-based, MIPE4.0 library, CellTiter-Glo luminescence, qHTS (AID 1347066; cut-off not given, nearly all actives have AC50 up to about 30 µM;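 note: cells exposed to compound for 48 hours before readout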); conditions: SU-DIPG-VI viability, CellTiter-Glo ATP luminescence
[11] = viability loss in pontine glioma line – cell-based, SU-DIPG-XIII, MIPE5.0, CellTiter-Glo, qHTS, dose response (AID 1347064; cut-off not given, nearly all actives have AC50 up to about 23 µM;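 for AC50: cells exposed to compound for 48 hours before the viability read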); conditions: CellTiter-Glo ATP luminescence
[12] = compounds altering HSF1 focus formation in cells – imaging, Selleck Cancer Library (AID 1347162; in the data active = plate-normalised HSF1 focus index below about 0.46); conditions: human cells, HSF1 nuclear foci imaging, at 10 µM; SSMD: measured here: HSF1 foci SSMD mean; cell count: measured here: cell number; plate-normalised HSF1 focus index: stronger effect = lower value

CN(C(=O)c1c(O)c2ccccc2n(C)c1=O)c1ccccc1
outcome [1]: inactive

Cc1ccc2c(c1)c1c3n2CCNC3CCC1 (stereo unspecified)
survival [2]: 11.2 (inactive)

COc1ccc2c(c1OC)C(=O)O[C@@H]2[C@H]1c2c(cc3c(c2OC)OCO3)CCN1C
period change [3]: -0.03 h (inactive) | survival [2]: 2.92 (inactive) | inhibition [4]: -2% (inactive) | fluorescence ratio (interference) [5]: 1 (inactive) | outcome [6]: inactive | luciferase signal [7]: 44 AU (inactive)

CC#C[C@]1(O)CC[C@H]2[C@@H]3CCC4=CC(=O)CCC4=C3[C@@H](c3ccc(N(C)C)cc3)C[C@@]21C
period change [3]: 0.39 h (inactive) | survival [2]: 27.7 (inactive) | inhibition [4]: -1% (inactive) | fluorescence ratio (interference) [5]: 0.9 (inactive) | AC50 [8]: 0.418 µM (active) | AC50 [9]: 29.5 µM (active) | AC50 [10]: 2.96 µM (active) | outcome [6]: inactive | luciferase signal [7]: 36 AU (inactive)

CN=C(NC#N)Nc1ccc(C2=NNC(=O)CC2C)cc1 (stereo unspecified)
period change [3]: 0.035 h (inactive)

Cc1ccc(=O)n(-c2ccccc2)c1
period change [3]: -0.085 h (inactive) | inhibition [4]: -4% (inactive) | fluorescence ratio (interference) [5]: 1 (inactive) | outcome [6]: inactive

CN1CCC[C@@H]1Cc1c[nH]c2ccc(CCS(=O)(=O)c3ccccc3)cc12
outcome [6]: inactive | luciferase signal [7]: 48 AU (inactive)

C1COC(NC(C2CC2)C2CC2)=N1
period change [3]: 0.03 h (inactive) | survival [2]: 19 (inactive) | inhibition [4]: 0% (inactive) | fluorescence ratio (interference) [5]: 1 (inactive) | outcome [11]: inactive | outcome [9]: inactive | outcome [10]: inactive | outcome [1]: inactive | outcome [6]: inactive

c1cc(CN2CCCCC2)cc(OCCCNc2nc3ccccc3s2)c1
period change [3]: -0.085 h (inactive) | inhibition [4]: -2% (inactive) | fluorescence ratio (interference) [5]: 1 (inactive) | outcome [6]: inactive

FC(F)(F)c1ccccc1-n1ccnc1
period change [3]: -0.115 h (inactive) | inhibition [4]: 0% (inactive) | fluorescence ratio (interference) [5]: 1 (inactive) | outcome [6]: inactive

CC1(CN2CCC(n3c(=O)[nH]c4ccccc43)CC2)OCc2ccccc2-n2cccc21 (stereo unspecified)
outcome [8]: inactive | outcome [10]: inactive | SSMD [12]: 2.84 | cell count [12]: 7080 | plate-normalised HSF1 focus index [12]: 1.16 (inactive)

CC[N+](CC)(CC)CCOc1ccc(/C=C/c2ccccc2)cc1
inhibition [4]: -3% (inactive) | fluorescence ratio (interference) [5]: 1 (inactive) | outcome [6]: inactive

COCC(=O)O[C@]1(CCN(C)CCCc2nc3ccccc3[nH]2)CCc2cc(F)ccc2[C@@H]1C(C)C
period change [3]: -0.16 h (inactive) | inhibition [4]: -2% (inactive) | fluorescence ratio (interference) [5]: 1 (inactive) | outcome [6]: inactive

CSCC[C@H](NC(=O)[C@H](Cc1c[nH]c2ccccc12)NC(=O)CCNC(=O)OC(C)(C)C)C(=O)N[C@@H](CC(=O)O)C(=O)N[C@@H](Cc1ccccc1)C(N)=O
outcome [8]: inactive | outcome [11]: inactive | outcome [9]: inactive | outcome [10]: inactive | outcome [1]: inactive

CS(=O)(=O)CCNCc1ccc(-c2ccc3ncnc(Nc4ccc(OCc5cccc(F)c5)c(Cl)c4)c3c2)o1
AC50 [8]: 11.8 µM (active) | AC50 [11]: 18.6 µM (active) | AC50 [9]: 13.2 µM (active) | AC50 [10]: 16.6 µM (active) | AC50 [1]: 20.9 µM (active)

CNC(=O)c1cc(Oc2ccc(NC(=O)Nc3ccc(Cl)c(C(F)(F)F)c3)cc2)ccn1
AC50 [8]: 20.9 µM (active) | AC50 [9]: 10.5 µM (active) | AC50 [10]: 20.9 µM (active) | AC50 [1]: 4.17 µM (active) | SSMD [12]: 0.678 | cell count [12]: 6960 | plate-normalised HSF1 focus index [12]: 1.05 (inactive)

Clc1ccc(Nc2nnc(Cc3ccncc3)c3ccccc23)cc1
outcome [11]: inactive | AC50 [9]: 20.9 µM (active) | outcome [10]: inactive | AC50 [1]: 18.6 µM (active) | SSMD [12]: 2.9 | cell count [12]: 7070 | plate-normalised HSF1 focus index [12]: 1.15 (inactive)

Nc1ccn(C[C@@H](CO)OCP(=O)(O)O)c(=O)n1
outcome [8]: inactive | outcome [11]: inactive | outcome [9]: inactive | outcome [10]: inactive | outcome [1]: inactive

CC1(COc2ccc(CC3SC(=O)NC3=O)cc2)CCCCC1 (stereo unspecified)
survival [2]: 117 (inactive)

Cc1oc(=O)oc1CN1CCN(c2cc3c(cc2F)c(=O)c(C(=O)O)c2n3C(C)S2)CC1 (stereo unspecified)
outcome [8]: inactive | outcome [11]: inactive | outcome [9]: inactive | outcome [10]: inactive | outcome [1]: inactive

O=C(NOCC1CC1)c1ccc(F)c(F)c1Nc1ccc(I)cc1Cl
AC50 [8]: 20.9 µM (active) | AC50 [11]: 3.32 µM (active) | AC50 [9]: 2.35 µM (active) | AC50 [10]: 10.5 µM (active) | AC50 [1]: 1.86 µM (active)

NS(=O)(=O)c1cc(Cl)c(Cl)c(S(N)(=O)=O)c1
survival [2]: 2 (inactive) | outcome [8]: inactive | outcome [9]: inactive | outcome [10]: inactive | outcome [1]: inactive

CCOC(=O)[C@H](CCc1ccccc1)N[C@H]1CS[C@H](c2cccs2)CN(CC(=O)O)C1=O
AC50 [8]: 1.87 µM (active) | outcome [11]: inactive | outcome [9]: inactive | outcome [10]: inactive | outcome [1]: inactive

CC(C)CC(=O)N[C@H](C(=O)N[C@H](C(=O)N[C@@H](CC(C)C)[C@@H](O)CC(=O)N[C@@H](C)C(=O)N[C@@H](CC(C)C)[C@@H](O)CC(=O)O)C(C)C)C(C)C (Isovaleryl-VV[Sta]A[Sta]-OH)
outcome [8]: inactive | outcome [11]: inactive | outcome [9]: inactive | outcome [10]: inactive | outcome [1]: inactive

CCCCCCCCCCCCCCCC(=O)NCCO
period change [3]: 0.19 h (inactive) | survival [2]: 109 (inactive) | inhibition [4]: -7% (inactive) | fluorescence ratio (interference) [5]: 1 (inactive)

O=C(O)C(=O)Nc1cccc(-c2nn[nH]n2)c1
outcome [8]: inactive | outcome [9]: inactive | outcome [10]: inactive | outcome [1]: inactive

C[C@@H](NCCCc1cccc(C(F)(F)F)c1)c1cccc2ccccc12
outcome [8]: inactive | AC50 [11]: 18.6 µM (active) | AC50 [9]: 14.8 µM (active) | outcome [10]: inactive | AC50 [1]: 16.6 µM (active)

Source: PubChem BioAssay
